This is part of a sample that, as a whole, favours compounds with a hit. Of some 83,000 tested, about 20% had one in any assay.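 A percent growth of 40 corresponds to 60% growth inhibition; 0 means no net growth; -100 means all cells died. Active threshold: below 10.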 Values without a mark were called inactive. Active and inactive are the calls of the source.

The values below come from PubChem BioAssay (NCI).

The test system of this assay is RXF 393 renal. The assay can be described thus: NCI-60 one-dose screen, 48 h (100 = growth as untreated, 0 = no growth, -100 = all killed). The note with it: 10 µM unless noted.
In the case of `O=C1/C(=C/c2ccccc2)SC(=Nc2ccccc2)N1Nc1ccccc1`, the growth is -58% (active).

Regarding `COc1cnc2c(c1)C(=O)c1c-2n(CCCNC(C)C)c(=O)c2cc(Cl)ccc12`, the growth is -77.1% (active).

As to `CCSCC1CC(O)(c2ccccc2)C(c2ccccc2)C(c2ccc(F)cc2)O1` (centres undefined), the growth is -12.4% (active).

In the case of `CN1C(=O)C(C2=NNC(c3ccccc3C(=O)O)C2)C(=O)N(C)C1=O` (centres undefined), the growth is 106%.

Regarding `NC(N)=NC1CCCCC1`, the growth is 97.3%.

`COc1ccc(C(=O)OC2C(OC3C(O)COC(O[C@H]4C[C@H]5[C@@H]6CC=C7C[C@@H](O)CC[C@]7(C)[C@H]6CC[C@]5(C)[C@H]4[C@H](C)C(=O)CCC(C)C)C3OC(C)=O)OCC(O)C2O)cc1` (some centres undefined): the growth is -71.9% (active).

For `CC(C)(C)c1ccc(OC(=O)Nc2ccccc2)cc1`, the growth is 118%.

For the compound `CN1C2CCC1/C(=C\c1ccc(F)cc1)C(=O)/C2=C/c1ccc(F)cc1`, the growth is 66.2%.

On to `CCCCOC(=O)c1cc(O)c(O)c(O)c1`, for which the growth was 82%.

As to `CCOC(=O)C1OC2(CCCC2)OC1C(=O)OCC` (centres undefined), the growth was 104%.

On to `O=C(Nc1cccc(-n2ccc3c(NC(=O)c4ccccc4)nccc32)c1)c1ccc(N2CCOCC2)c(C(F)(F)F)c1`, for which the growth is -59.8% (active).

As for `CCN(CC)CCCC(C)Nc1c(-c2ccccc2)cnc2cc(Cl)ccc12` (centres undefined), the growth is 63.4%.

On to `O=C1C=CN2C(=O)CC=CC2[C@@H]1O` (some centres undefined), for which the growth was 118%.

On to `CC(=O)O[C@@H]1CC2C(C)(C)CCCC2(C)C2=C1C(=O)C(C(C)C)=CC2=O` (some centres undefined), for which the growth is -57.8% (active).

As to `O=C(Nc1ccc(-n2ccc3c(NC(=O)c4ccccc4)nccc32)cc1)c1ccc(N2CCOCC2)c(C(F)(F)F)c1`, the growth was -66.5% (active).

On to `COc1cc(/C=C/c2cc(/C=C/c3ccc(O)c(OC)c3)n(C(=O)Nc3ccc(F)c(Cl)c3)n2)ccc1O`, for which the growth was -57.6% (active).

On to `COc1cc(OC)c2sc(-c3ccc(-n4cncc4-c4ccc(OC)c(N)c4)cc3)nc2c1`, for which the growth is 75.4%.

In the case of `COc1ccc(C2=NNC(c3ccc(Oc4nc5c(c(=O)n(C)c(=O)n5C)n4C)c(OC)c3)C2)cc1` (centres undefined), the growth is 87.5%.

`NS(=O)(=O)c1ccc(CCn2c(SCC(=O)N/N=C/c3cccnc3)nc3ccccc3c2=O)cc1`: the growth is 93.4%.

In the case of `O=C(NNC(=O)c1cccc(Cl)c1)c1ccccc1`, the growth was 109%.

On to `N=c1nc(N2CCCCC2)cc(N)n1O`, for which the growth was 108%.

For the compound `Cc1ccc(C)c(NC(=O)c2sc3c(=O)[nH]cnc3c2C)c1`, the growth is 90.1%.

For `C=CCOC(=O)C1=C(C)NC2=C(C(=O)CCC2)C1c1ccc(F)cc1` (centres undefined), the growth is 111%.

For `COc1ccc(-c2cnc(-c3ccncc3-c3cccc(OC)c3)o2)cc1`, the growth was 43.1%.

As for `O=C(Nc1ccncc1)C(=O)c1cn(S(=O)(=O)c2cccc(Cl)c2F)c2ccccc12`, the growth was 92.5%.

Consider `Cc1ccccc1Nc1n[nH]c(Cc2ccccc2)n1`, for which the growth is 108%.

Turning to `Oc1ccccc1-c1nnc(COc2ccc(Cl)cc2Cl)o1`, the growth was 63.5%.

For `CS(=O)(=O)c1ccc(C(=O)N/N=C/c2ccccc2O)cc1`, the growth was 53%.

For the compound `CCCCCCCCCCCCCCCCCC(=O)OCCCCCCCCCCCCC`, the growth was 109%.

On to `COc1cc(C2CC(c3ccc(C)cc3)=NN2C=O)ccc1Oc1nc2c(c(=O)n(C)c(=O)n2C)n1C` (centres undefined), for which the growth is 98.6%.

On to `COc1cc(C2CC(c3ccccc3)=NN2C=O)ccc1Oc1ccnc2cc(Cl)ccc12` (centres undefined), for which the growth was 98.9%.

As to `NC(N)=N/N=C/c1ccc(Cl)cc1`, the growth was 89.3%.

Take `O=c1c2cc(Cl)ccc2oc2ccc(OCCCCCN3CCCCC3)cc12`: the growth is 60.9%.

Take `COc1cc(Cl)cc(-c2nn(C(=O)NCCN3CCOCC3)cc2-c2ccncc2)c1`: the growth is 76.3%.

Turning to `COc1ccc2nc3ccccc3c(NCc3ccc(Cl)cc3)c2c1`, the growth was -24.2% (active).

As for `CN1C(=O)N(C)C2C1NN=c1s/c(=C\c3ccc(C(F)(F)F)cc3)c(=O)n12` (centres undefined), the growth is -3.65% (active).

With `C=C1C(=O)O[C@H]2[C@H]1CC/C(COC(=O)NCc1cn(C)c3ccccc13)=C\CC[C@@]1(C)O[C@@H]21`, the growth was -93.7% (active).

`c1csc(-c2cnc3nonc3n2)c1`: the growth was 117%.

Regarding `Nc1nc(NC2CC2)cc(-c2cccc(Cl)c2Cl)n1`, the growth was 73.3%.
